This is an account of results in PubChem BioAssay.

The source made the active and inactive calls. Rule as the data show it, unless noted: active = inhibition above about 80%; inactive = the rest.

Assay [1] can be described thus: differential killing of epithelial or mesenchymal cells, primary screen, imaging, PC-3E GFP, TEM4-18 mCherry, co-culture (AID 1345086;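 active = compounds killing one labelled cell type while sparing the other, by normalised counts and ratio limits, not self-fluorescent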;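 also: cells exposed to compound for 72 h before imaging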;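 as to red/green cell ratio (normalised): normalised mesenchymal count divided by normalised epithelial count so high means epithelial killing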). The conditions noted are these: imaging cell counts, at 1 µM.
A short description of assay [2]: LFS_MB_1R medulloblastoma cell growth inhibition, synergistic combos for chromothripsis tumors, cisplatin or BGB combos (AID 1671452).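 Also: cells exposed for 96 hours before readout.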 The conditions noted are these: LFS_MB_1R medulloblastoma cells, stronger effect = higher value.
The nature of assay [3]: CRL2098 osteosarcoma cell growth inhibition, synergistic combos for chromothripsis tumors, BGB or cisplatin IC20 combos (AID 1671454).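 Also: cells exposed for 96 h before readout; 0% = vehicle DMSO and 100% = killing by high DMSO.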 The conditions noted are these: CRL2098 osteosarcoma cells, drug combinations, stronger effect = higher value.
Assay [4] in a line: HD-MB03 medulloblastoma cell growth inhibition, synergistic combos for chromothripsis tumors, BGB or cisplatin IC20 combos (AID 1671455; in the data active = inhibition above about 83%;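 also: 0% = vehicle DMSO and 100% = high DMSO as cytotoxic control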). Conditions: HD-MB03 medulloblastoma cells, stronger effect = higher value.
Assay [5] is described as follows: UWB1.289 ovarian carcinoma cell growth inhibition, synergistic combos for chromothripsis tumors, BGB or cisplatin combos (AID 1671456).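 Also: cells exposed to compound for four days; 0% = vehicle DMSO and 100% = killing by high DMSO.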 Conditions: UWB1.289 ovarian carcinoma cells, stronger effect = higher value.
Assay [6] can be described thus: LFS_MB_2R medulloblastoma cell growth inhibition, synergistic combos for chromothripsis tumors, cisplatin combos (AID 1671457).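 Also: cells exposed to compound for four days before readout.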 The conditions noted are these: LFS_MB_2R medulloblastoma cells, stronger effect = higher value.
Assay [7] can be described thus: MDA-MB-436 breast carcinoma cell growth inhibition, synergistic combos for chromothripsis tumors, BGB or cisplatin combos (AID 1671458; call rule not given here;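 also: cells exposed for 96 hours; 0% = vehicle DMSO and 100% = killing by high DMSO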). The conditions noted are these: MDA-MB-436 breast carcinoma growth inhibition, drug combinations, stronger effect = higher value.
The nature of assay [8]: UWB1.289_BRCA1 ovarian cancer growth, cell-based, BGB or cisplatin combinations (AID 1671459). The conditions noted are these: UWB1.289 BRCA1 ovarian carcinoma, drug combinations, stronger effect = higher value.
Assay [9] can be described thus: human astrocyte viability loss, single and combined drugs, cytotoxicity control for chromothriptic childhood tumor combination screen, cell-based, BGB or cisplatin IC20 combos (AID 1671460).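 Also: cells exposed to compounds for 96 hours before viability readout; 0% = vehicle and 100% = killing control.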 Conditions: Human astrocytes, drug combinations, stronger effect = higher value.
Assay [10] in a line: growth inhibition of BT084 medulloblastoma cells, cell-based, ICGC_MB145, cisplatin and BGB IC40 combos (AID 1671461).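 Also: cells exposed to drugs for 96 hours; 0% = vehicle DMSO and 100% = high DMSO full killing control.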 The conditions noted are these: drug combinations, stronger effect = higher value.
Assay [11] in a line: growth inhibition of RCMB18 medulloblastoma cells, cell-based, cisplatin and BGB IC40 combos (AID 1671462).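 Also: cells exposed to compound for four days.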 Conditions: stronger effect = higher value.
A short description of assay [12]: growth inhibition of CRL1545 osteosarcoma cells, cell-based, cisplatin and BGB IC20 combos (AID 1671464).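 Also: cells exposed to compound for 96 hours before readout; 0% = vehicle DMSO and 100% = high DMSO killing control.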 Conditions: stronger effect = higher value.
The nature of assay [13]: circadian clock period modulators, cell-based, LOPAC library, luminescence reporter (AID 2774; call rule not given here;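 also: values are relative to mean of DMSO wells on each plate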). Conditions: circadian reporter cells, at 7 µM, actives lie on both sides.
Assay [14] deals with Hepatitis C virus NS3 helicase. Briefly: HCV NS3 helicase inhibitors, primary screen, biochemical, fluorescence polarization, LOPAC1280 library (AID 687035; in the data active = inhibition above about 37%). Conditions: Purified HCV NS3 helicase, Cy5-dT15 ssDNA binding fluorescence polarization; stronger effect = higher value; concentration not given here.
The nature of assay [15]: Cy5 fluorescence quenching or enhancement artefacts, artefact control for HCV NS3 helicase inhibitor project, biochemical, LOPAC1280 (AID 687037; call rule not given here). Conditions: Cy5-DNA-NS3h complex fluorescence interference counterscreen.
Setting [16] is: measured here: combination with cisplatin, at 0.5 µM.
Where [17] appears, read: measured here: combination with cisplatin, at 5 µM.

On to `CCN(CC)C(=O)c1cccnc1`, for which the red/green cell ratio (normalised) in assay [1] (actives lie on both sides, counts scaled to control wells, 1 = unselective) was 1.14 (inactive). Besides, the normalised cell number in assay [1] (measured here: epithelial PC-3E GFP cell survival) is 0.99; in assay [1] (measured here: mesenchymal TEM4-18 mCherry cell survival), 1.13.

In the case of `Cc1ccc2nc(N)[nH]c(=O)c2c1Sc1ccncc1`, the inhibition was -7.14% (inactive) in assay [2] (at 0.5 µM); -4.51% in assay [2] (measured here: combination with BGB IC40, at 0.05 µM); -35.9% in [2] (setting [16]); 0.93% in assay [2] (setting [17]); -63.7% (inactive) in assay [3] (at 0.5 µM); -72.3% in [3] (measured here: combination with BGB at IC20, at 0.5 µM). Also, the inhibition in assay [3] (measured here: combination with cisplatin at IC20, at 0.5 µM) was -84.4%; in assay [4] (at 0.5 µM), -15.4% (inactive); in [4] (measured here: combo with BGB at IC20, at 0.5 µM) it was -11.9%; in [4] (measured here: combo with cisplatin at IC20, at 0.5 µM) it was -25.1%; in [5] (at 0.5 µM), -17.5% (inactive); in assay [5] (measured here: inhibition with BGB combination, at 0.05 µM) it was 4.97%. The inhibition was -23% in assay [5] (measured here: inhibition with cisplatin combination, at 0.05 µM); -12.4% (inactive) in assay [6] (at 0.5 µM); -25.9% in assay [6] (setting [16]); -11.5% in [6] (setting [17]); -7.12% (inactive) in [7] (at 0.5 µM); -5.47% in assay [7] (measured here: BGB combination, at 0.5 µM). The inhibition in assay [7] (measured here: BGB combination, at 5 µM) was 11%; in [7] (measured here: cisplatin combination, at 0.5 µM), -13.7%; in assay [7] (measured here: cisplatin combination, at 5 µM) it was 37.3%; in [8] (BGB combination, concentration series, at 5 µM), -8.1%; in [8] (at 0.5 µM) it was -23.6% (inactive); in assay [8] (cisplatin combination, concentration series, at 5 µM), -9.76%. Besides, the inhibition in [9] (at 0.5 µM) is -6.91% (inactive); in [9] (measured here: combo with BGB IC20, at 0.5 µM) it was -8.77%; in assay [9] (measured here: combo with cisplatin IC20, at 0.5 µM), -12.3%; in assay [10] (at 0.5 µM) it was 3.52% (inactive); in assay [10] (cisplatin combination, at 0.5 µM) it was -1.35%; in assay [10] (cisplatin combination, at 5 µM) it was -137%. The inhibition in assay [10] (measured here: BGB IC40 combination 0.05 uM, at 0.05 µM) was -7.71%; in assay [10] (single agent, at 5 µM) it was 6.61%; in assay [11] (at 0.5 µM), -22.7% (inactive); in [11] (cisplatin combo, at 5 µM) it was -4.62%; in [11] (measured here: BGB IC40 combination, at 0.05 µM), -25.2%; in assay [11] (setting [16]), -45.9%. Also, the inhibition was 12.6% in assay [11] (single agent, at 5 µM); -26.5% (inactive) in assay [12] (at 0.5 µM); -34.6% in assay [12] (measured here: with BGB IC20 combination, at 0.5 µM); -24.4% in assay [12] (measured here: with cisplatin IC20 combination, at 0.5 µM); -59.1% in assay [12] (single agent, at 0.05 µM); -14.1% in assay [12] (single agent, at 5 µM).

Consider `CN(C)CCCO[C@@H]1[C@H]2OC(C)(C)O[C@H]2O[C@@H]1C(O)CO` (stereo partly drawn), for which the period change in assay [13] is -0.08 h (inactive). In addition, in assay [14], the inhibition was -4% (inactive). Further, the fluorescence ratio (interference) in assay [15] was 1 (inactive).
